Results reported in the supplement of paper PMC6555819.

Legend:
Assay in all cases: PBM binding z-score (relative to random genomic background probes); higher = stronger binding; sequences stand for … in GC…GCGATTGACAGCGTAGAATGAAGG
[1] = test system: FXR:RXRa (NR concentration 270 nM, RXRa partner concentration 90 nM)
Outline: (§1)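 Ligand-free nuclear receptor dimers were bound for 1 h to custom Agilent 4×180K protein-binding microarrays. Detection used antibodies against each partner (one per run). Binding z-scores rest on regression-normalized fluorescence, with random background probes as the reference.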

[2] = test system: LXRa:RXRa (NR concentration 270 nM, RXRa partner concentration 90 nM)
Outline: as §1

[3] = test system: LXRa homodimer (NR concentration 270 nM)
Outline: as §1

[4] = test system: LXRb:RXRa (NR concentration 270 nM, RXRa partner concentration 90 nM)
Outline: as §1

[5] = test system: LXRb homodimer (NR concentration 270 nM)
Outline: as §1

[6] = test system: PPARa:RXRa (NR concentration 270 nM, RXRa partner concentration 90 nM)
Outline: as §1

[7] = test system: PPARg:RXRa (NR concentration 180 nM, RXRa partner concentration 90 nM)
Outline: as §1

[8] = test system: PPARg:RXRa 270nM:90nM, anti-RXR (NR concentration 270 nM, RXRa partner concentration 90 nM)
Outline: as §1

[9] = test system: PPARg:RXRa 30nM:10nM, anti-RXR (NR concentration 30 nM, RXRa partner concentration 10 nM)
Outline: as §1

[10] = test system: PPARg:RXRa 90nM:30nM, anti-RXR (NR concentration 90 nM, RXRa partner concentration 30 nM)
Outline: as §1

[11] = test system: PPARg:RXRa DBDmut IVT, anti-RXR (DBD mutation: RXRa K156A/R161A, NR concentration 270 nM, RXRa partner concentration 90 nM)
Outline: as §1

[12] = test system: PPARg:RXRa IVT, anti-PPARg (NR concentration 270 nM, RXRa partner concentration 90 nM)
Outline: as §1

[13] = test system: PPARg DBDmut:RXRa IVT, anti-PPARg (DBD mutation: PPARg1 K132A/R137A, NR concentration 270 nM, RXRa partner concentration 90 nM)
Outline: as §1

[14] = test system: PPARg DBDmut IVT, anti-PPARg (DBD mutation: PPARg1 K132A/R137A, NR concentration 270 nM)
Outline: as §1

[15] = test system: PPARg homodimer (NR concentration 180 nM)
Outline: as §1

[16] = test system: PXR:RXRa (NR concentration 270 nM, RXRa partner concentration 90 nM)
Outline: as §1

[17] = test system: PXR homodimer (NR concentration 270 nM)
Outline: as §1

[18] = test system: RARa:RXR (NR concentration 270 nM, RXRa partner concentration 90 nM)
Outline: as §1

[19] = test system: RARa homodimer (NR concentration 270 nM)
Outline: as §1

[20] = test system: RARb:RXRa (NR concentration 270 nM, RXRa partner concentration 90 nM)
Outline: as §1

AGTCAAAGTTCATCTAAGTAACGTAAGATATGCT
PBM binding z-score [1]: 6.46
PBM binding z-score [2]: 5.91
PBM binding z-score [3]: 4.97
PBM binding z-score [4]: 3.59
PBM binding z-score [5]: 1.65
PBM binding z-score [6]: 4.76
PBM binding z-score [7]: 6.53
PBM binding z-score [8]: 6.27
PBM binding z-score [9]: 3.47
PBM binding z-score [10]: 5.55
PBM binding z-score [11]: 0.404
PBM binding z-score [12]: 2.37
PBM binding z-score [13]: 0.832
PBM binding z-score [14]: 1.41
PBM binding z-score [15]: 2.51
PBM binding z-score [16]: 4.78
PBM binding z-score [17]: 4.97
PBM binding z-score [18]: 3.48
PBM binding z-score [19]: 1.03
PBM binding z-score [20]: 5.03

GTACCAAGGTGAATAGGGCGTTGATGAGTAGGCG
PBM binding z-score [1]: 0.407
PBM binding z-score [2]: 0.248
PBM binding z-score [3]: -0.214
PBM binding z-score [4]: -0.0331
PBM binding z-score [5]: -0.614
PBM binding z-score [6]: 1.22
PBM binding z-score [7]: 1.02
PBM binding z-score [8]: 0.756
PBM binding z-score [9]: -0.0867
PBM binding z-score [10]: 0.088
PBM binding z-score [11]: 1.79
PBM binding z-score [12]: 2.39
PBM binding z-score [13]: 0.11
PBM binding z-score [14]: -0.0449
PBM binding z-score [15]: 0.629
PBM binding z-score [16]: -0.0283
PBM binding z-score [17]: 0.127
PBM binding z-score [18]: 0.434
PBM binding z-score [19]: 0.194
PBM binding z-score [20]: 1.5

GCTAGTTGGTCAGTAAAAGGTCACACCCCGGTCG
PBM binding z-score [1]: 2.85
PBM binding z-score [2]: 4.02
PBM binding z-score [3]: 4.42
PBM binding z-score [4]: 3.74
PBM binding z-score [5]: 0.781
PBM binding z-score [6]: 4.19
PBM binding z-score [7]: 2.69
PBM binding z-score [8]: 4.11
PBM binding z-score [9]: 2.14
PBM binding z-score [10]: 3.78
PBM binding z-score [11]: 0.618
PBM binding z-score [12]: 2.91
PBM binding z-score [13]: -0.641
PBM binding z-score [14]: -0.291
PBM binding z-score [15]: 3.31
PBM binding z-score [16]: 4.6
PBM binding z-score [17]: 0.747
PBM binding z-score [18]: 5.06
PBM binding z-score [19]: 0.952
PBM binding z-score [20]: 4.21

AGTCGAAGTTCAGGACGAGGTAACGTAAAGCACG
PBM binding z-score [1]: 1.05
PBM binding z-score [2]: 1.05
PBM binding z-score [3]: -0.0607
PBM binding z-score [4]: 0.485
PBM binding z-score [5]: -0.831
PBM binding z-score [6]: 1.49
PBM binding z-score [7]: 1.27
PBM binding z-score [8]: 1.11
PBM binding z-score [9]: 0.224
PBM binding z-score [10]: 0.868
PBM binding z-score [11]: -0.408
PBM binding z-score [12]: 0.263
PBM binding z-score [13]: -0.282
PBM binding z-score [14]: -0.353
PBM binding z-score [15]: 0.469
PBM binding z-score [16]: 1.19
PBM binding z-score [17]: 0.0866
PBM binding z-score [18]: 1.42
PBM binding z-score [19]: 0.0687
PBM binding z-score [20]: 2.41

GGGACGAGGGCAAGTTGATAGCAGAGTTTGATGG
PBM binding z-score [1]: 1.19
PBM binding z-score [2]: 0.762
PBM binding z-score [3]: 0.0189
PBM binding z-score [4]: 1.18
PBM binding z-score [5]: 0.857
PBM binding z-score [6]: 1.42
PBM binding z-score [7]: 1.09
PBM binding z-score [8]: 1.2
PBM binding z-score [9]: 0.448
PBM binding z-score [10]: 0.913
PBM binding z-score [11]: 2.39
PBM binding z-score [12]: 2.34
PBM binding z-score [13]: -0.115
PBM binding z-score [14]: 0.569
PBM binding z-score [15]: 1.21
PBM binding z-score [16]: 1.15
PBM binding z-score [17]: 0.763
PBM binding z-score [18]: 0.688
PBM binding z-score [19]: -0.141
PBM binding z-score [20]: 2.91

GATACAGGGTCAAGACCAGAGTACGCGTATTGAT
PBM binding z-score [1]: 6.27
PBM binding z-score [2]: 3.79
PBM binding z-score [3]: 0.0908
PBM binding z-score [4]: 3.63
PBM binding z-score [5]: 0.0748
PBM binding z-score [6]: 5.37
PBM binding z-score [7]: 5.25
PBM binding z-score [8]: 4.91
PBM binding z-score [9]: 1.75
PBM binding z-score [10]: 3.56
PBM binding z-score [11]: 1.96
PBM binding z-score [12]: 3.52
PBM binding z-score [13]: 1.38
PBM binding z-score [14]: 0.619
PBM binding z-score [15]: 1.49
PBM binding z-score [16]: 3.34
PBM binding z-score [17]: 0.195
PBM binding z-score [18]: 3.93
PBM binding z-score [19]: 0.851
PBM binding z-score [20]: 4.28

ATCTCTAGGTAAAGATAGTTCAGTGAGTGCAAAT
PBM binding z-score [1]: -0.0159
PBM binding z-score [2]: 4.06
PBM binding z-score [3]: 1.22
PBM binding z-score [4]: 0.833
PBM binding z-score [5]: 0.569
PBM binding z-score [6]: 0.673
PBM binding z-score [7]: 0.242
PBM binding z-score [8]: 0.661
PBM binding z-score [9]: 0.182
PBM binding z-score [10]: 0.714
PBM binding z-score [11]: 2.29
PBM binding z-score [12]: 1.9
PBM binding z-score [13]: 0.931
PBM binding z-score [14]: 0.67
PBM binding z-score [15]: 0.928
PBM binding z-score [16]: 3.93
PBM binding z-score [17]: 11.4
PBM binding z-score [18]: 0.596
PBM binding z-score [19]: 0.987
PBM binding z-score [20]: 0.924
